Compounds with a hit are over-represented: about 19% of the library has one in this group of screens.
TDP1 block = blocks human tyrosyl-DNA phosphodiesterase 1. Q9NUW8. recombinant TDP1, AlphaScreen DNA substrate cleavage. Potency, µM (highest dose often 130 µM), without a hit: at the highest dose activity change, negative = inhibition, hits mostly inhibitors. 0.28% of 350,000 active. AID 485290; further: nearly all actives have a fitted effect of over 40% in size
Target sequence (Q9NUW8 whole entry, looked up): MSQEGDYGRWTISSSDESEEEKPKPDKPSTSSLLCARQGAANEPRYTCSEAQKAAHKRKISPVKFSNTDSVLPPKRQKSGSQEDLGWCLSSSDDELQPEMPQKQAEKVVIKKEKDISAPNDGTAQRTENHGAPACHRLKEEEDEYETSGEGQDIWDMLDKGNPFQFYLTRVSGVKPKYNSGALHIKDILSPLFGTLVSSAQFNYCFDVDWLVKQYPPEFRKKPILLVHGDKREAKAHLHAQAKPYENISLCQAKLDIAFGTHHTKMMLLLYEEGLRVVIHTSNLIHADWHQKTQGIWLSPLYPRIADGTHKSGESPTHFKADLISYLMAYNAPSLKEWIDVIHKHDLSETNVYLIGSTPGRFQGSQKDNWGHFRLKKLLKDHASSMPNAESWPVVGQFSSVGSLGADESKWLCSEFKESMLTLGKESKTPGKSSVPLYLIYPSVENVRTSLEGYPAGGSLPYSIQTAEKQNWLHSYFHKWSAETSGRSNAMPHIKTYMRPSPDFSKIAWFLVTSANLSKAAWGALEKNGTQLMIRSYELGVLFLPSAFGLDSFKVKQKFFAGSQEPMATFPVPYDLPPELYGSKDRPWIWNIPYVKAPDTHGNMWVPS
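Recombinant human Tdp1 (E. coli-expressed, 1 nM final) preincubated with compounds 15 min at room temperature, then 5'-biotin/3'-phosphotyrosine-FITC DNA substrate (15 nM final) added for 5 min. AlphaScreen beads (10 ug/ml final) added 10 min; cleavage lowers signal.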
VP16 counter = counter-screen for ROR gamma inhibitors: Gal4-VP16 reporter; Drosophila S2 Gal4-VP16 UAS-luciferase, luminescence, 20 h; AID 2546; Potency, µM (titrated, usually from 53.6 µM), for inactives: at the highest dose activity, negative = inhibition, usual class: inhibitors; 3.5% of 310,000 active;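 further: Gal4-VP16 expression switched on by copper sulfate through the metallothionein promoter; nearly all actives have a fitted effect of over 50% in size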
DT40 TDP1 CPT = growth inhibition of DT40 Tdp1-/-;hTDP1 cells with camptothecin (screen for TDP1 inhibitors); Potency, µM (top dose mostly 46.2 µM), for the others: top-dose activity change, negative = growth inhibition, hits mostly inhibitors; 12% of 420,000 active; chicken DT40 Tdp1-/-;hTDP1 cells + 20 nM CPT, ATP luminescence, 48 h; further: nearly all actives have a fitted effect of over 55% in size
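Cell growth measured by CellTiter-Glo luminescence after a minimum 48 h, 37 C compound exposure with 20 nM CPT in Tdp1-knockout DT40 cells stably expressing hTDP1, seeded 400/well; qHTS titration format.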
RORgamma inh = ROR gamma (mouse) transcription inhibition. P51450. Drosophila S2 Gal4-RORgamma UAS-luciferase reporter, 20 h. Potency, µM (highest dose often 53.6 µM), for inactives: top-dose activity change, negative = inhibition, hits mostly inhibitors. 5.4% of 310,000 active. AID 2551; further: nearly all actives have a fitted effect of over 60% in size
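Luciferase reporter read in Schneider cells carrying Gal4-RORγ (mouse) and UAS-Photinus luciferase; cells given compound 1 h before 700 uM copper sulfate induction, then incubated 20 h at ambient temperature.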
TDP1 cell noCPT = qHTS for Inhibitors of human tyrosyl-DNA phosphodiesterase 1 (TDP1): qHTS in cells in absence of CPT. DT40 Tdp1-/- hTDP1 cells, no CPT, ATP luminescence, 48 h. Potency, µM (series often up to 46.2 µM), inactives show at the highest dose activity change, negative = growth inhibition, hits mostly inhibitors. 15% of 420,000 active; further: nearly all actives have a fitted effect of over 55% in size
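Luminescent ATP content (CellTiter-Glo) served as the growth readout. Knockout chicken DT40 cells expressing human TDP1 were exposed to compounds without camptothecin for a minimum 48 hr at 37 °C.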
* marks the source's active call; other numbers are inactive results; u = inconclusive; x = no result shown; [ ] = dose if it differs, or a comment. The call rests on the fitted dose curve; in most records, active means well fitted curve in the direction sought with a large enough effect; inconclusive means small, poorly fitted or top-dose-only effect, or another doubt; inactive means no such curve, though single readings can be large; an effect the other way counts as inactive or inconclusive. On the % scale 0 is the no-effect control and ±100 the full control effect; potency means the concentration at half of the fitted maximal effect.

SMILES	TDP1 block	VP16 counter	DT40 TDP1 CPT	RORgamma inh	TDP1 cell noCPT
Cc1cccc(C(=O)NCc2ccc(S(N)(=O)=O)cc2)c1[N+](=O)[O-]	1%	-6%	-2%	4%[10 µM]	-11%
Cc1ccc(C)c(-n2c(Cc3cccs3)n[nH]c2=S)c1	3%	3.2µM*	u	7.1µM*	u
Cc1ccsc1/C=N/NC(=O)CNC(=O)c1c(F)cccc1Cl	0%	-1%	3%	20%	8%
CCCCCn1nc(C)c(/C=N\NC(=O)c2cc(C)oc2C)c1C	8%	6%	-21%	u	-28%
CCc1cc(Br)ccc1NC(=S)NCCc1ccccc1	0%	6.3µM*	u	5µM*	21µM*
COc1ccccc1Cn1c(CNS(=O)(=O)c2ccc(CC(C)C)cc2)nc2cccnc21	7%	x	21µM*	x	13µM*
COc1ccc(N(C(=O)c2snc(C(N)=O)c2N)C(C(=O)NC2CCCC2)c2ccco2)c(OC)c1 (stereo not given)	15%	-4%	u	u	23µM*
O=C1CSC(=S)N1c1cccc(Cl)c1	x	-17%	-21%	-14%	-2%
N#CCCN1CCN(S(=O)(=O)c2ccc3c(c2)OCCCO3)CC1	-1%	0%	-2%	34%	-4%
CCC(=O)Nc1ccccc1C(=O)OCC(=O)c1cccc2ccccc12	0%	4%	u	14%	-24%
CCCCC(=O)Nc1ccc2oc(-c3ccncc3)nc2c1	5%	5%	-3%	7%	-19%
Cc1nn(-c2ccc([N+](=O)[O-])cc2)c2c1C(c1ccc(OC(F)F)cc1)N1C(=N2)C(=O)Nc2ccccc21 (stereo not given)	7%	2%	5.2µM*	-4%	4.6µM*
CC1=NN(c2ccccc2)C(=O)/C1=C\c1cn(C)c2ccccc12	12%	-1%	u	2%	u
Cc1nn(Cc2ccc(C(=O)Nc3ccc(C(=O)OC(C)C)cc3)o2)c(C)c1Cl	-5%	7%	u	1.6µM*	u
FC(F)(F)c1cc(CCN2CCNC[C@H]2Cc2cccc3ccccc23)cc(C(F)(F)F)c1	x	x	8.2µM*	x	8.2µM*
O=C(CN1CCCc2ccccc21)Nc1cc(S(=O)(=O)N2CCCC2)ccc1Cl	4%	x	18µM*	x	u
CC(NC(=O)Nc1ccccc1C(F)(F)F)c1c(-n2cccc2)sc2c1CCCC2 (stereo not given)	11%	x	u	x	10µM*
CCC[C@H](CN[C@@H](CNC)[C@H](C)CC)NCCc1cc(C(F)(F)F)cc(C(F)(F)F)c1	x	u	12µM*	u	3.3µM*
COc1ccc(NC(=O)CN(C)C(=O)CCC(=O)c2ccc(C)cc2)cc1	x	x	1%	x	0%
Nc1c(C(=O)Nc2ccc(OC(F)(F)F)cc2)sc2nc(-c3ccncc3)ccc12	-3%	x	10µM*	x	6.5µM*
CCNC(=S)NNC(=O)c1cc(C)nc2ccccc12	0%	u	2%	u	10%
O=C(NNC(=O)c1cc(Cl)ccc1O)c1cccs1	6%[0.0935 µM]	-8%	u	13µM*	18µM*
Cc1ccc(C2CC(c3cccs3)=NN2C(=O)CSC2=NN3CCCC(=O)N=C3S2)cc1 (stereo not given)	9%	4%	13µM*	-7%	u
O=C(CSc1nc2c([nH]c3ccccc32)c(=O)n1-c1ccccc1F)Nc1ccccc1C(F)(F)F	8%	x	16µM*	x	21µM*
COC(=O)c1sccc1NC(=O)Cn1nnc(-c2ccc(C)cc2)n1	1%	-5%	-26%	1%	u
SMILES	TDP1 block	VP16 counter	DT40 TDP1 CPT	RORgamma inh	TDP1 cell noCPT
Cc1cccc(C(=O)N2CCc3cc(CNS(=O)(=O)c4ccc(Cl)s4)ccc32)c1	3%	x	23µM*	x	23µM*
c1ccc(Cn2c(CNc3nc4ccccc4n3CCN3CCCCC3)nc3ccccc32)cc1	8%	u	u	u	u
Cc1nc2ccn(Cc3cccnc3)c(=O)c2cc1C(=O)NCc1ccccc1	3%	x	4%	x	-13%
COc1ccc(CCN(C)CCCOc2ccc(S(=O)(=O)c3[nH]c4ccccc4c3C(C)C)cc2)cc1OC	17%[56.1 µM]	18µM*	13µM*	14µM*	9.4µM*
CC(C)CCNC(=O)COc1ccc2c(c1)C(=O)CC(C)(C)O2	4%	14%	-25%	39%	u
CC(C)(C)C1CCc2nc(NC(=O)c3ccc([N+](=O)[O-])cc3)sc2C1 (stereo not given)	6%	x	u	x	u
Cc1cccc(Nc2c3c(nc4ccccc24)CCC3)c1	5%	u	15µM*	7.1µM*	18µM*
CC1CCN(S(=O)(=O)c2ccc3ncn(CC(=O)Nc4ccccc4C(F)(F)F)c(=O)c3c2)CC1	6%	x	21µM*	x	u
Cc1cc(N2CCC(C)CC2)n2ncc(-c3ccccc3)c2n1	x	u	-4%	u	u
COC(=O)CC1C(=O)NC2CCCCC2N1C(=O)CCl (stereo not given)	5%	2%	u	-20%	15µM*
Cc1cc(S(=O)(=O)Nc2ccc3c(c2)n(C)c(=O)n3C)ccc1F	5%	-23%	21µM*	15%	29µM*
COc1cccc(Cn2c(-c3nonc3N)nc3ccccc32)c1	5%	-11%	2.9µM*	-3%	2.9µM*
O=C(CCCC(=O)c1ccccc1)NCCc1ccccc1	x	7%	4%	5%	1%
CC1(C)Cc2c(C#N)c(N3CCCC3)nc(-c3ccco3)c2CO1	-1%	3%	x	-18%	x
Cn1c(=O)oc2cc(S(=O)(=O)N3CCC(C(=O)N4CCN(c5cccc(Cl)c5)CC4)CC3)ccc21	4%	x	4.1µM*	x	1.5µM*
O=C(C[C@@H]1C/C=C\C[C@H](NC(=O)OCC2c3ccccc3-c3ccccc32)C(=O)OC[C@@H]2CCCN2C1=O)NCCO	u	x	4.6µM*	x	10µM*
CC1CCN(CCCCOc2ccccc2Br)CC1	-3%	u	u	42%	u
CCOCCCNCc1ccc(OC)cc1	-8%	17%	-27%	-1%	-9%
NS(=O)(=O)c1ccc(Sc2nc3ccccc3s2)c([N+](=O)[O-])c1	x	10µM*	9.2µM*	-33%	10µM*
CCOC(=O)CCc1c(C)c2ccc(OCC(=O)N(CC)CC)c(C)c2oc1=O	-4%	u	3%	u	u
CC(Nc1nc(-c2ccccc2)nc2ccccc12)c1ccccc1 (stereo not given)	0%	-4%	u	28%	u

High-throughput results (PubChem BioAssay)
